Where “and” joins values, the source holds several entries; their conditions need not be identical. Equal entries are not always repeated. The campaign covered roughly 5,500 compounds. About 2,000 (36%) were called active. Inconclusive results (about 18%) are left out. Cut-off read from the data, not from the text of the source: active = normalized growth mostly below about 0.91 (no sharp cut-off); inconclusive = no clear call, values can overlap the other calls; inactive = mostly above about 0.92. The list shows a part of the results.
Assay: chemical genetic growth profiling, strain panel (AID 1159580);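 note: tested at 20 µM; growth read once vehicle control cultures reached saturation at 30 °C; 1 = growth at the plate median or of vehicle wells; lower values mean less growth of the strain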
Settings: S. cerevisiae deletion strains, growth OD

Measured: normalized growth

CN[C@@H]1[C@H](OC2[C@H](O[C@H]3[C@H](O)[C@@H](O)[C@H](N=C(N)N)[C@@H](O)[C@@H]3N=C(N)N)O[C@@H](C)[C@]2(O)C=O)O[C@@H](CO)[C@H](O)[C@H]1O (stereo not given in full)
inactive: locus YAL013W, strain DEP1, hits give low values 1 | locus YAL021C, strain ccr4, hits give low values 1 | locus YAL026C, strain drs2, hits give low values 0.993 | locus YAL030W, strain snc1, hits give low values 1.01 | locus YBL061C, strain skt5, hits give low values 1.01 | locus YBR009C, strain hhf1, hits give low values 0.988 | locus YBR021W, strain FUR4, hits give low values 1.02 | locus YBR023C, strain chs3, hits give low values 1 | locus YBR171W, strain sec66, hits give low values 1.01 | locus YBR229C, strain ROT2, hits give low values 1.02 | locus YBR231C, strain swc5, hits give low values 1.03 | locus YBR279W, strain paf1, hits give low values 0.999 | locus YCL011C, strain gbp2, hits give low values 0.992 | locus YCL016C, strain dcc1, hits give low values 0.98 | locus YCL029C, strain bik1, hits give low values 1.01 | locus YCL069W, strain vba3, hits give low values 1.01 | locus YCR088W, strain abp1, hits give low values 0.998 | locus YDL005C, strain med2, hits give low values 1.01 | locus YDL035C, strain GPR1, hits give low values 1.01 | locus YDL040C, strain nat1, hits give low values 0.999 | locus YDL074C, strain BRE1, hits give low values 1.01 | locus YDL101C, strain DUN1, hits give low values 1.01 | locus YDL134C, strain PPH21, hits give low values 1.01 | locus YDL185W, strain tfp1, hits give low values 0.996 | locus YDL192W, strain arf1, hits give low values 1.01 | locus YDR001C, strain nth1, hits give low values 0.987 | locus YDR069C, strain doa4, hits give low values 1.04 | locus YDR101C, strain arx1, hits give low values 1.01 | locus YDR137W, strain rgp1, hits give low values 1.03 | locus YDR159W, strain sac3, hits give low values 0.978 | locus YDR162C, strain NBP2, hits give low values 1 | locus YDR195W, strain ref2 1.04 | locus YDR297W, strain sur2, hits give low values 1.02 | locus YDR318W, strain mcm21, hits give low values 1.01 | locus YDR334W, strain swr1, hits give low values 1.01 | locus YDR335W, strain msn5, hits give low values 1.01 | locus YDR388W, hits give low values 1.02 | locus YDR392W, strain spt3, hits give low values 0.959 | locus YDR502C, strain sam2, hits give low values 1.02 | locus YEL003W, strain gim4, hits give low values 1.01 | locus YEL037C, strain rad23, hits give low values 1 | locus YEL061C, strain CIN8 (second series), hits give low values 1.01 | locus YEL061C, strain CIN8, hits give low values 1.01 | locus YER015W, strain faa2, hits give low values 1 | locus YER016W, strain bim1, hits give low values 0.987 | locus YER110C, hits give low values 1.03 | locus YER111C, strain swi4, hits give low values 1 | locus YER155C, strain BEM2 (second series), hits give low values 1.04 | locus YER155C, strain BEM2, hits give low values 0.995 | locus YER167W, strain BCK2, hits give low values 1.01 | locus YFR010W, strain ubp6, hits give low values 1.03 | locus YGL078C, strain dbp3, hits give low values 1 | locus YGL086W, strain mad1, hits give low values 1.01 | locus YGL167C, strain pmr1, hits give low values 1.02 | locus YGL173C, strain kem1, hits give low values 1.03 | locus YGL227W, strain vid30, hits give low values 0.998 | locus YGL240W, strain doc1, hits give low values 1.05 | locus YGL248W, strain PDE1, hits give low values 1.01 | locus YGL253W, strain hxk2, hits give low values 0.977 | locus YGR135W, strain pre9, hits give low values 1.01 | locus YGR229C, strain SMI1, hits give low values 1 | locus YGR252W, strain gcn5, hits give low values 1.01 | locus YHR013C, strain ard1, hits give low values 1.01 | locus YHR027C, strain rpn1, hits give low values 1 | locus YHR030C, strain SLT2, hits give low values 1.01 and 0.961 | locus YHR079C, strain IRE1 (second series), hits give low values 1.02 | locus YHR079C, strain IRE1, hits give low values 0.991 | locus YHR094C, strain hxt1, hits give low values 1.02 | locus YHR129C, strain ARP1, hits give low values 1.01 | locus YHR142W, strain chs7, hits give low values 1 | locus YHR200W, strain rpn10, hits give low values 1.02 | locus YIL066C, strain RNR3, hits give low values 1.02 | locus YIL073C, strain SPO22, hits give low values 1.05 | locus YIL125W, strain kgd1, hits give low values 1.01 | locus YIR030C, strain dcg1, hits give low values 1.01 | locus YJL092W, strain hpr5, hits give low values 1.01 | locus YJL095W, strain BCK1 (second series), hits give low values 1.01 | locus YJL095W, strain BCK1, hits give low values 1.01 and 0.996 | locus YJL115W, strain asf1, hits give low values 1.01 | locus YJL129C, strain trk1, hits give low values 1.02 | locus YJL134W, strain LCB3, hits give low values 1 | locus YJL154C, strain vps35, hits give low values 1 | locus YJL164C, strain tpk1, hits give low values 0.983 | locus YJL166W, strain qcr8, hits give low values 1.02 | locus YJL168C, strain set2, hits give low values 1.01 | locus YJL187C, strain SWE1 (second series), hits give low values 1.02 | locus YJL187C, strain SWE1, hits give low values 1.01 | locus YJR043C, strain POL32, hits give low values 1.01 | locus YJR066W, strain TOR1, hits give low values 0.978 | locus YJR075W, strain HOC1, hits give low values 1.01

— PubChem BioAssay AID1159580 (chemical genetic matrix, 2015)
